A short description of assay [1]: anti-His antibody binders, primary screen, artefact control for SMM control protein annotation, biochemical, small-molecule microarray, 635 nm fluorescence (AID 1128).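 Note: score merges feature fluorescence with signal-to-noise for each printed compound spot.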 Conditions: anti-His Alexa647 antibody binding, higher = more signal.
Assay [2] concerns Human papillomavirus type 1a E7 protein (residues 1-88). Description: HPV1a E7 small-molecule binders, primary screen, biochemical, small-molecule microarray, residues 1-88, 635 nm (AID 1129). Conditions: small-molecule microarray binding, fluorescence 635 nm; higher = more signal.
The target of assay [3] is Focal adhesion kinase 1 (Homo sapiens) (UniProt Q05397). Put plainly: small-molecule microarray binders of FAK, primary screen, biochemical, 635/667 nm fluorescence, BSA, DTT (AID 1130).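 Note: composite of spot emission at 667 nm and signal to noise over triplicate slides.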 The settings on record: PTK2 binding, 635 nm fluorescence, higher = more signal.
Assay [4] has as its system Fibrinogen (Alexa647-labelled). Description: fibrinogen binders on compound microarrays, profiling panel, artefact control for SMM control-protein annotation, biochemical, small-molecule microarray, 635/667 nm fluorescence (AID 1131).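 Note: z-score merges 667 nm fluorescence with per-spot signal-to-noise over triplicate slides.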 The settings on record: fibrinogen-A647 binding fluorescence, higher = more signal.
Assay [5] concerns the target Follistatin (Homo sapiens) (UniProt P19883). Description: follistatin binders on small-molecule microarrays, primary screen, biochemical, small-molecule microarray, 635/667 nm fluorescence (AID 1132). The settings on record: FST binding, 635 nm fluorescence, higher = more signal.
Assay [6] concerns the target Fibroblast growth factor 2 (Homo sapiens) (UniProt P09038). Description: FGF2 binders on small-molecule microarrays, primary screen, biochemical, small-molecule microarray, 635/667 nm fluorescence (AID 1133). Conditions: small-molecule microarray binding, FGF2, fluorescence 635/667; higher = more signal.
Assay [7] can be described thus: mitochondrial membrane potential change in A549 cells, profiling panel, cell-based, JC-1 fluorescence, basal, 24 h, 100 nL (AID 1138).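 Note: A549 lung adenocarcinoma cells under basal conditions with no added stimulus; test concentration not given here.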 Conditions: higher = more signal.
The test system of another assay is Lefty1. Description: Lefty1 binders on small-molecule microarrays, primary screen, biochemical, small-molecule microarray, 635/667 nm fluorescence (AID 1139). The settings on record: small-molecule microarray binding, fluorescence 635/667; higher = more signal.
Assay [8] concerns wheat germ agglutinin (Triticum aestivum), Alexa647-labelled. Description: wheat germ agglutinin binders on compound microarrays, profiling panel, artefact control for SMM control-protein annotation, biochemical, small-molecule microarray, 635/667 nm fluorescence (AID 1140).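 Note: score merges 667 nm feature emission with signal to noise over triplicate slides.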 Conditions: WGA-A647 binding, 635 nm fluorescence, higher = more signal.
The target of assay [9] is Luciferin 4-monooxygenase (Photinus pyralis) (UniProt P08659). Description: firefly luciferase enzyme inhibitors, primary screen, biochemical, luminescence, purified enzyme, 2006 set (AID 1141).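 Note: cell-free assay with purified firefly luciferase at 100 ng per well in PBS; test concentration not given here.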 The settings on record: SteadyGlo luminescence, 30 min, higher = more signal, called active from +8 up or from −8 down.
Assay [10] has as its system Wnt5a (protein binding on small-molecule microarray). Description: Wnt5a binders on small-molecule microarray, primary screen, biophysical, 635/667 nm fluorescence (AID 1142).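 Note: fluorescence read at 667 nm with signal to noise per printed feature.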 Conditions: 635 nm fluorescence, higher = more signal.
The nature of assay [11]: cell viability in Huh7 cells, primary screen, cytotoxicity control for HCV replication inhibitor project, CellTiter-Glo luminescence, basal, 48 h (AID 1143).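 Note: Huh7 hepatoma cells carrying a hepatitis C replication reporter with no stimulus; test concentration not given here.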 Conditions: Huh7 HCV replicon, higher = more signal, called active from +8 up or from −8 down.
Assay [12] is described as follows: P. aeruginosa biofilm formation inhibitors, primary screen, PAO1 strain, BacTiter-Glo luminescence, LB-PBS (AID 1144). The settings on record: 12 h, higher = more signal.
A short description of assay [13]: CREB reporter modulators without forskolin, primary screen, cell-based, PC12, CRE-LacZ reporter, unstimulated (AID 1145). The settings on record: no forskolin, luminescence, 4.5 h, higher = more signal, called active from +8 up or from −8 down.
Assay [14] is described as follows: CREB reporter modulators under forskolin, primary screen, cell-based, PC12, CRE-LacZ reporter, forskolin-stimulated (AID 1146).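 Note: PC12 cells with 6xCRE LacZ reporter stimulated by forskolin 10 µM; beta-galactosidase reporter signal reflecting CREB driven transcription.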 The settings on record: luminescence, 4.5 h, higher = more signal, called active from +8 up or from −8 down.
In assay [15] the target is Streptavidin (Streptomyces avidinii) (UniProt P22629). Description: streptavidin binders on small-molecule microarray, primary screen, artefact control for SMM compound annotation, biophysical, 635/667 nm fluorescence (AID 1147).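 Note: signal reflects streptavidin binding to arrayed compounds as a control protein.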 Conditions: streptavidin binding, higher = more signal.
Assay [16] in a line: small-molecule binders of probe aInhba, primary screen, biochemical, small-molecule microarray, 635/667 nm fluorescence (AID 1148).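 Note: score merges 667nm spot fluorescence with signal-to-noise for antibody binding to printed compounds.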 Conditions: higher = more signal.
Assay [17] addresses Torsin-1A (Homo sapiens) (UniProt O14656). Put plainly: torsin A binders from cell lysate, primary screen, small-molecule microarray, wild-type, 635/667 nm (AID 1149). Conditions: COS7 hTOR1A-WT lysate, 635 nm fluorescence, higher = more signal.
For assay [18] the target is unchanged. Put plainly: small-molecule binders of mutant TOR1A in lysate, primary screen, cell lysate, small-molecule microarray, COS7 lysate, 635/667 nm fluorescence (AID 1150).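 Note: score pools 667 nm emission and signal to noise measuring lysate protein binding.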 The settings on record: COS7 hTOR1A mutant lysate, 635 nm fluorescence, higher = more signal.
For assay [19], the system named is Sonic hedgehog protein (Shh). Description: small-molecule binders of Shh protein, primary screen, biochemical, small-molecule microarray, 635/667 nm fluorescence (AID 1151).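 Note: Shh protein binding to compounds spotted on small-molecule microarray slides; score combines spot fluorescence intensity with signal-to-noise across triplicate slides.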 Conditions: small-molecule microarray binding, 635 nm fluorescence; higher = more signal.

Calls of active or inactive are those of the source. Unless noted, the rule behind the calls is not given here.

The values below come from PubChem BioAssay.

Sequence of Luciferin 4-monooxygenase (Photinus pyralis) (P08659 whole entry, looked up): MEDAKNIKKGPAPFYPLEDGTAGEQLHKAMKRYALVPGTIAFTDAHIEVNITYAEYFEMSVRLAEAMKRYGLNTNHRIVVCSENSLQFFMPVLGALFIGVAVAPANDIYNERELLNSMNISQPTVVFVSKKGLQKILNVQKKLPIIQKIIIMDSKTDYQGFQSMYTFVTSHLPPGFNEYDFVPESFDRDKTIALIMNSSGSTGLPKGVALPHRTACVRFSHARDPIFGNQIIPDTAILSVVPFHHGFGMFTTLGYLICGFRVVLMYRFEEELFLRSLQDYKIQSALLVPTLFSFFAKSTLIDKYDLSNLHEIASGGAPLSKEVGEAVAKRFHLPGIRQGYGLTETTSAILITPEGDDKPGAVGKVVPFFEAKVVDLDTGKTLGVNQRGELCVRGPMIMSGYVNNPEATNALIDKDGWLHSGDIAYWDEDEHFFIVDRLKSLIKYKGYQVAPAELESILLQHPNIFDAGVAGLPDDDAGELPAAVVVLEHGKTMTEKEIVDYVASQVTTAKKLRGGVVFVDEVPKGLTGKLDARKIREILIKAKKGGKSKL
Sequence of Torsin-1A (Homo sapiens) (O14656 whole entry, looked up): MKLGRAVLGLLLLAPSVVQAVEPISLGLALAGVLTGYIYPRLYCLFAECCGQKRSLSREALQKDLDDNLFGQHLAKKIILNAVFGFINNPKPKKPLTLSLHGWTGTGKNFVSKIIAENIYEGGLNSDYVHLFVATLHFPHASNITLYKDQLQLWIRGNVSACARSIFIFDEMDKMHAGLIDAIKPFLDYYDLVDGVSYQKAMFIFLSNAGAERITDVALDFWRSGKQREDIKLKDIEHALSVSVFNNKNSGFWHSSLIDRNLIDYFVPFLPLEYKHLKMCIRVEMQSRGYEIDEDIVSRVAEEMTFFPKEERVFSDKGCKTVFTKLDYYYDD
Sequence of Streptavidin (Streptomyces avidinii) (P22629 whole entry, looked up): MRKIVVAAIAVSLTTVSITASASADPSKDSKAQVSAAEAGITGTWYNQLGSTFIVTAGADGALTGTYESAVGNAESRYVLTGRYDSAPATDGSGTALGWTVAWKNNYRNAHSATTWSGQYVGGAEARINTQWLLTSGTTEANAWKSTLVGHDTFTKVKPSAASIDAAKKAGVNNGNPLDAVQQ
Sequence of Follistatin (Homo sapiens) (P19883 whole entry, looked up): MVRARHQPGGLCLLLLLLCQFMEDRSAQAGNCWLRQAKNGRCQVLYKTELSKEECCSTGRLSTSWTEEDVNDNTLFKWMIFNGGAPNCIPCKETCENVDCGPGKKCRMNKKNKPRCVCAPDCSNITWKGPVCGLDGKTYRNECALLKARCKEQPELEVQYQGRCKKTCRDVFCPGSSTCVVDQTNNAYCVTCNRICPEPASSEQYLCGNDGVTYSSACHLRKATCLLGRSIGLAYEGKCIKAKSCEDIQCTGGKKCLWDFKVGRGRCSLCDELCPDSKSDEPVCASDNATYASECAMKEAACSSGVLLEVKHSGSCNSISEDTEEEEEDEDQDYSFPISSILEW
Sequence of Fibroblast growth factor 2 (Homo sapiens) (P09038 whole entry, looked up): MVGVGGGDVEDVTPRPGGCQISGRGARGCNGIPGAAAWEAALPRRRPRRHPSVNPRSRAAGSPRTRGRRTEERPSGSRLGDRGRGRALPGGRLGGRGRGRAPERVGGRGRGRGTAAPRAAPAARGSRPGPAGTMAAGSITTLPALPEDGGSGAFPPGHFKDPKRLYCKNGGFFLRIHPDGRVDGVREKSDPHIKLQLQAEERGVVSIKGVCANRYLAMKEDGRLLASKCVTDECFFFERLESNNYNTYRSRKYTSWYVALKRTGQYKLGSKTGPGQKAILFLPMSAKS
Sequence of Focal adhesion kinase 1 (Homo sapiens) (Q05397 whole entry, looked up): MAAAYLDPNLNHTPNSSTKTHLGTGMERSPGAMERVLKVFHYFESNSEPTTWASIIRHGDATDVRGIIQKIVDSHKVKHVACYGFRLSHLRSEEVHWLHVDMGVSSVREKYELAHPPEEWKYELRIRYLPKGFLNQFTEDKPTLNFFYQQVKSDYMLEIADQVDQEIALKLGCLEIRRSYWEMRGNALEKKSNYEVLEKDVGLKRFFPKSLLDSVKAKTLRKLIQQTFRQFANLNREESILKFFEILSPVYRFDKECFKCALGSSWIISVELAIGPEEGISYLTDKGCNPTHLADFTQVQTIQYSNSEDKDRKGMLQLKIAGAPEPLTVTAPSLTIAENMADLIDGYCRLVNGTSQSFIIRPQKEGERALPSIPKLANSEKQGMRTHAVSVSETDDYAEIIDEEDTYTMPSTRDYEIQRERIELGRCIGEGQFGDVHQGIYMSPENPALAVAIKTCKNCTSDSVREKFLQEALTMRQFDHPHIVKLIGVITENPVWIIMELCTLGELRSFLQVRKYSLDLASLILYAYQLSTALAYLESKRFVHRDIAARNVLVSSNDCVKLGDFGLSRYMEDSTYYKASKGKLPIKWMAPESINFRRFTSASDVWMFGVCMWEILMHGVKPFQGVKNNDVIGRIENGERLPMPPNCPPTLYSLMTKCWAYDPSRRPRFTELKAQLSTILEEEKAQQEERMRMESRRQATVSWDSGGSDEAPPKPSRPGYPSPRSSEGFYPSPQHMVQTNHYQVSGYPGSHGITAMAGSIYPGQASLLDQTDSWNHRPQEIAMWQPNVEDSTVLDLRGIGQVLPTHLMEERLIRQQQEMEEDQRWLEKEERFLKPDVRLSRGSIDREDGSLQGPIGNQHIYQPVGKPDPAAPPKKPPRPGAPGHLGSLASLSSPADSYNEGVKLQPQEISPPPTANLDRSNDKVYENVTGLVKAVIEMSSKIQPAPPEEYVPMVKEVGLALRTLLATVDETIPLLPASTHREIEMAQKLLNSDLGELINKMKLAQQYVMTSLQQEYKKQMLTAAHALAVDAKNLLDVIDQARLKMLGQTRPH

For `COCCOC(=O)N1C(=O)[C@@]2(c3ccccc31)[C@H](c1ccccc1OCCO)N1[C@H](c3ccccc3)[C@H](c3ccccc3)OC(=O)[C@H]1[C@@H]2C(=O)N1CCc2cc(OC)c(OC)cc2C1`, the composite z-score came to 1.14 in assay [1]; 0.659 in [2]; 0.413 in assay [3]; 0.457 in assay [4]; 1.27 in assay [5]; 1.36 in [6]. In addition, the composite z-score in the assay on Lefty1 amounted to 0.756; in assay [8] it was 0.435; in [10] it was 0.212; in assay [15], 0.02; in assay [16], 0.255; in the assay with Torsin-1A (Homo sapiens) [17], 0.517. Further, the composite z-score was 0.546 with Torsin-1A (Homo sapiens) [18] and 1.24 in assay [19]. The z-score in [7] was -1.03; in assay [9], -0.209 (inactive); in [11] it was -3.53 (inactive); in assay [12], -1.04 (inactive); in [13], 0.0736 (inactive); in [14], 2.88 (inactive).
`CC(C)NC(=O)[C@@]1(Cc2ccccc2I)c2ccccc2C(=O)N(Cc2ccccc2C(F)(F)F)[C@H]1c1ccc(CO)cc1`: the composite z-score amounted to 0.992 in assay [1]; 0.906 in [2]; 0.601 in [3]; 0.75 in [4]; 0.464 in assay [5]; 0.125 in [6]. In addition, the composite z-score with Lefty1 was 0.266; in assay [8] it was 1.15; in [10], 0.0851; in [15], -0.503; in assay [16] it was 0.225; with Torsin-1A (Homo sapiens) [17], -0.158. Further, the composite z-score is 0.644 in the assay with Torsin-1A (Homo sapiens) [18] and 0.66 in assay [19]. Moreover, the z-score was 1.29 in assay [7]; -0.793 (inactive) in [9]; -1.7 (inactive) in assay [11]; 0.358 (inactive) in assay [12]; 0.856 (inactive) in assay [13]; -0.151 (inactive) in [14].
As to `O=C1c2ccccc2[C@](Cc2ccccc2I)(C(=O)NCC(F)(F)F)[C@H](c2ccc(CO)cc2)N1Cc1ccccc1`, the composite z-score was 0.0638 in assay [1]; 1.17 in [2]; 0.77 in assay [3]; 0.97 in assay [4]; 1.14 in assay [5]; -0.0189 in assay [6]. Further, the composite z-score in the assay on Lefty1 was 0.343; in assay [8], 0.469; in assay [10] it was -0.134; in [15], 1; in [16] it was 0.098; in the assay with Torsin-1A (Homo sapiens) [17], -0.661. The composite z-score turned out to be 0.341 with Torsin-1A (Homo sapiens) [18] and 0.46 in [19]. Besides, the z-score in assay [7] is 0.71; in [9], 0.875 (inactive); in assay [11], -0.396 (inactive); in [12], 0.144 (inactive); in assay [13] it was 0.272 (inactive); in assay [14], 2.76 (inactive).
